Results filed as inconclusive are left out. Active and inactive are the calls of the source. Unless noted, calls follow the shape of the dose curve; as a rule, active = well fitted curve in the direction sought with a large enough effect in the repeat runs; inconclusive = weak or mixed curves; inactive = no such curve, though single readings can be large; an effect the other way counts as inactive or inconclusive.
Legend:
[1] = A CellTox Green Cytotoxicity Assay to monitor cytotoxicity in HepG2 cells - 0 hour (AID 1224882); also: nearly all actives have a fitted effect of over 35% in size
In short: (§1)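 Measurements at 0, 8, 16, 24, 32 and 40 h of treatment captured CellTox Green fluorescence in HepG2 cells that had been co-plated with reagent and preincubated 5 h at 37 C/5% CO2.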

[2] = A CellTox Green Cytotoxicity Assay to monitor cytotoxicity in HepG2 cells - 32 hour (AID 1224883); also: nearly all actives have a fitted effect of over 50% in size
In short: as §1

[3] = A CellTox Green Cytotoxicity Assay to monitor cytotoxicity in HEK293 cells - 8 hour (AID 1224884); also: nearly all actives have a fitted effect of over 35% in size
In short: (§2)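 Tox21 screen in HEK293: membrane-impermeant cyanine dye fluoresces on binding dead-cell DNA; compound pinned 5 h post-seeding, plates held at 37 C, signal read repeatedly through 40 h.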

[4] = qHTS RealTime-Glo MT Cell Viability Assay in HepG2 cells - 16 hour (AID 1224885); also: nearly all actives have a fitted effect of over 50% in size
In short: (§3)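 HepG2 suspension premixed with RealTime-Glo reagents is plated at 600 cells per well and left 5 h at 37 C/5% CO2. Compounds in DMSO then go in, and bioluminescence reflecting viable cell number is recorded over 40 h.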

[5] = qHTS RealTime-Glo MT Cell Viability Assay in HEK293 cells - 24 hour (AID 1224886); also: top concentration of the series differs between compounds; nearly all actives have a fitted effect of over 50% in size
In short: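 Reads taken at 0, 8, 16, 24, 32 and 40 h from the same wells. HEK293 cells (600/well) carried RealTime-Glo reagents from seeding, with compound added after a 5 h settle at 37 C.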

[6] = qHTS RealTime-Glo MT Cell Viability Assay in HEK293 cells - 8 hour (AID 1224887); also: top concentration of the series differs between compounds; nearly all actives have a fitted effect of over 50% in size
In short: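 HEK293 + NanoLuc + prosubstrate, 600 cells/well; 5 h, 37 C/5% CO2; compound 23 nL in DMSO by pintool; 37 C; luminescence read at 0, 8, 16, 24, 32 and 40 h time points.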

[7] = A CellTox Green Cytotoxicity Assay to monitor cytotoxicity in HEK293 cells - 16 hour (AID 1224888); also: nearly all actives have a fitted effect of over 35% in size
In short: as §2

[8] = qHTS RealTime-Glo MT Cell Viability Assay in HepG2 cells - 0 hour (AID 1224889); also: nearly all actives have a fitted effect of over 50% in size
In short: as §3

[9] = A CellTox Green Cytotoxicity Assay to monitor cytotoxicity in HepG2 cells - 8 hour (AID 1224890); also: nearly all actives have a fitted effect of over 45% in size
In short: as §1

[10] = qHTS assay to identify small molecule antagonists of the estrogen receptor alpha (ER-alpha) signaling pathway using the BG1 cell line in the presence of 0.1 nM 17-beta-estradiol - cell viability counter screen (AID 1259241); also: nearly all actives have a fitted effect of over 40% in size
In short: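 Viability in VM7Luc4E2 cells after 22 hr compound exposure under 0.1 nM 17beta-estradiol stimulation, by CellTiter-Fluor.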

[11] = qHTS assay to identify small molecule antagonists of the androgen receptor (AR) signaling pathway using the MDA cell line in the presence of 0.5 nM R1881 - cell viability counter screen (AID 1259242); also: nearly all actives have a fitted effect of over 45% in size
In short: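 Concentration-response screen of compounds for toxicity in MDA-kb2 reporter cells: 16 hr at 37C with 0.5 nM R1881, endpoint live-cell protease fluorescence measured in the reporter wells.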

[12] = qHTS assay to identify small molecule phospholipidosis (PLD) inducers (AID 1259344; active = well fitted curve in the direction sought with a large enough effect; an effect the other way counts as inactive or inconclusive)
In short: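 Read-out is LipidTOX Red fluorescence (ex 595/em 615) imaged in HepG2 cells after 24 h compound exposure at 37 C, with Hoechst nuclear counterstain (ex 352/em 461) allowing per-cell normalisation.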

[13] = qHTS assay to identify small molecule HDAC inhibitors (AID 1259364);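 also: wild-type HCT-116 cells with endogenous class I/II HDAC activity; top concentration of the series differs between compounds; nearly all actives have a fitted effect of over 45% in size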
In short: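 Screening used wild-type human colon HCT-116 cells incubated overnight, dosed with compounds for 2 hours, and assayed with a homogeneous luminogenic HDAC I/II reagent for 30 minutes at room temperature.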

[14] = qHTS assay to identify small molecule HDAC inhibitors - cell viability counter screen (AID 1259365)
In short: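 Cytotoxicity was gauged in wild-type HCT-116 cells after a brief 2hr treatment with DMSO-dissolved compounds at 37C and 5% CO2, using CellTiter-Glo luminescence developed for 30min at room temperature.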

[15] = qHTS assay to identify small molecule antagonists of the sonic hedgehog signaling (Shh) pathway - cell viability counter screen (AID 1259367); also: nearly all actives have a fitted effect of over 55% in size
In short: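 Fluorescence read-out (CellTiter-Fluor, 1 hr at 37C) taken after 23 hr compound treatment of 3T3 Gli1-Luc cells stimulated with conditioned medium. Cells were seeded at 2,000 per well and pre-incubated 4 hr.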

[16] = qHTS assay to identify small molecule agonists of the sonic hedgehog signaling (Shh) pathway (AID 1259368; calls by dose curve;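 also: NIH/3T3-derived 3T3Gli1-Luc cells carrying a stable Gli1-driven firefly luciferase reporter; series mostly up to about 92 µM; nearly all actives have a fitted effect of over 15% in size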)
In short: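 Hedgehog pathway agonism scored by increased firefly luciferase luminescence in 3T3Gli1-Luc cells treated 24 hr at 37 C; detection used a 30 min room-temperature reagent incubation.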

[17] = qHTS assay to identify small molecule antagonists of the sonic hedgehog signaling (Shh) pathway (AID 1259369; calls by dose curve; also: nearly all actives have a fitted effect of over 45% in size; also: potency is read from the fitted curve at half-maximal effect)
In short: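 NIH/3T3 stable Gli1-Luc clone, 2,000 cells/well, 4hr settle; cpd + conditioned medium 24hr; Luc reagent 30min RT; luminescence.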

[18] = qHTS assay to identify small molecule agonists of the sonic hedgehog signaling (Shh) pathway - cell viability counter screen (AID 1259366); also: nearly all actives have a fitted effect of over 50% in size
In short: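 Stable Gli1-Luc NIH/3T3 clone, 2,000 cells/well. Compound exposure 24hr at 37C. Read-out: CellTiter-Fluor fluorescence.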

[19] = molecular target: Estrogen receptor (Homo sapiens) (UniProt P03372); assay: qHTS assay to identify small molecule antagonists of the estrogen receptor alpha (ER-alpha) signaling pathway using the BG1 cell line in the presence of 0.1 nM 17-beta-estradiol (AID 1259244); also: nearly all actives have a fitted effect of over 50% in size
Estrogen receptor (Homo sapiens), sequence (P03372 whole entry, looked up): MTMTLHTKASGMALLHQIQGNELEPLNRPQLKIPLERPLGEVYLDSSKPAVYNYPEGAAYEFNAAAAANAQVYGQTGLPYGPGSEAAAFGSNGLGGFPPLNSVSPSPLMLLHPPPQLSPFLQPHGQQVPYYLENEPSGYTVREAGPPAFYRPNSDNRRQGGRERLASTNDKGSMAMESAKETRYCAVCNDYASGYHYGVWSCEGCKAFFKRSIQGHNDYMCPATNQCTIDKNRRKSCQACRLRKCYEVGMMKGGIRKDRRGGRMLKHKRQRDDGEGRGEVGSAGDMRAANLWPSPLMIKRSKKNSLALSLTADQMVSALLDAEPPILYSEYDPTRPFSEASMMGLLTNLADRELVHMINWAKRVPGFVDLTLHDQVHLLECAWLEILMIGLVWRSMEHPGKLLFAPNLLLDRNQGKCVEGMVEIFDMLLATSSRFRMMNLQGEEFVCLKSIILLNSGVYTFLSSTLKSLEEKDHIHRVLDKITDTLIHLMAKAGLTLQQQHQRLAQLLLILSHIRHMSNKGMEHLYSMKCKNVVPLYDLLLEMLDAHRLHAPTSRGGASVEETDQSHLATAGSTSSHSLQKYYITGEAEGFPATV
In short: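 Compounds were tested against 0.1 nM (final) 17beta-estradiol in VM7Luc4E2 cells, which express full-length ER-alpha and an ERE-luciferase reporter; luminescence was recorded following 22 h exposure.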
% is scaled to controls: 0 for no effect and ±100 for the full control effect.

Cc1ncc(COP(=O)(O)O)c(C=O)c1O
inactive: Potency [1] | Potency [2] | outcome [3] | outcome [4] | Potency [5] | Potency [6] | outcome [7] | Potency [8] | outcome [9] | outcome [10] | outcome [11] | outcome [12] | Potency [13] | outcome [14] | Potency [15] | outcome [16] | Potency [17]

NC(=O)N1c2ccccc2CC(=O)c2ccccc21
inactive: Potency [1] | Potency [2] | outcome [3] | outcome [4] | Potency [5] | Potency [6] | outcome [7] | Potency [8] | outcome [9] | outcome [10] | outcome [11] | outcome [12] | Potency [13] | outcome [14] | Potency [18] | Potency [15] | outcome [16]

COCCOCC(OC)OC
inactive: Potency [1] | Potency [2] | outcome [3] | outcome [4] | Potency [5] | Potency [6] | outcome [7] | Potency [8] | outcome [9] | outcome [10] | outcome [11] | outcome [19] | Potency [13] | outcome [14] | Potency [15] | outcome [16]

CCCC[N+](C)(CCCC)CCCC
inactive: Potency [1] | Potency [2] | outcome [3] | outcome [4] | Potency [5] | Potency [6] | outcome [7] | Potency [8] | outcome [9] | outcome [10] | outcome [11] | Potency [13] | outcome [14] | Potency [18] | Potency [15] | outcome [16]

CCCO[Si](OCCC)(OCCC)OCCC
inactive: Potency [1] | Potency [2] | outcome [3] | outcome [4] | Potency [5] | Potency [6] | outcome [7] | Potency [8] | outcome [9] | outcome [10] | outcome [11] | outcome [19] | Potency [13] | outcome [14] | Potency [15] | outcome [16] | Potency [17]

CCN(CC#N)c1cccc(C)c1
inactive: Potency [1] | Potency [2] | outcome [3] | outcome [4] | Potency [5] | Potency [6] | outcome [7] | Potency [8] | outcome [9] | outcome [10] | outcome [11] | Potency [13] | outcome [14] | Potency [18] | Potency [15] | outcome [16]

NC(N)=NCCN1CCCCCCC1
inactive: cytotoxicity [1] -10% [at 0.29 µM] | cytotoxicity increase [2] -12.8% [at 0.29 µM] | cytotoxicity increase [3] 0.959% [at 0.29 µM] | activity change, negative = cytotoxic [4] 1.58% [at 0.29 µM] | activity change, negative = cytotoxicity [5] -3.39% [at 0.29 µM] | activity change, negative = cytotoxicity [6] -0.479% [at 0.29 µM] | activity change [7] 1.24% [at 0.29 µM] | activity change, negative = cytotoxicity [8] 0.442% [at 0.29 µM] | cytotoxicity increase [9] -11.3% [at 0.29 µM] | activity change, negative = cytotoxicity [10] -0.721% [at 0.349 µM] | viability change, negative = cytotoxic [11] 1.84% [at 0.349 µM] | outcome [12] | activity change, negative = inhibition [13] -1.37% [at 0.349 µM] | activity change, negative = cytotoxicity [14] -1.69% [at 0.349 µM] | viability change, negative = cytotoxic [18] -1.53% [at 0.349 µM] | viability change, negative = cytotoxic [15] 3.04% [at 0.349 µM] | activity change [16] -0.0353% [at 0.349 µM] | activity change, negative = inhibition [17] 18.5% [at 0.349 µM]

CCOCC(C)O (configuration not stated)
inactive: Potency [1] | Potency [2] | outcome [3] | outcome [4] | Potency [5] | Potency [6] | outcome [7] | Potency [8] | outcome [9] | outcome [10] | outcome [11] | outcome [19] | outcome [14] | Potency [18] | Potency [15] | outcome [16]

C[C@@H]1CCC[C@H](C)N1
inactive: Potency [1] | Potency [2] | outcome [3] | outcome [4] | Potency [5] | Potency [6] | outcome [7] | Potency [8] | outcome [9] | outcome [10] | outcome [11] | outcome [12] | Potency [13] | outcome [14] | Potency [18] | Potency [15] | outcome [16] | Potency [17]

O=[N+]([O-])c1ccc(/C=N\O)o1
inactive: Potency [1] | Potency [2] | outcome [3] | outcome [4] | Potency [5] | Potency [6] | outcome [7] | Potency [8] | outcome [9] | outcome [10] | outcome [11] | outcome [12] | Potency [13] | outcome [14] | Potency [18] | Potency [15] | outcome [16]

O=C(O)c1cc(C(=O)O)cc(C(=O)O)c1
inactive: Potency [1] | Potency [2] | outcome [3] | outcome [4] | Potency [5] | Potency [6] | outcome [7] | Potency [8] | outcome [9] | outcome [10] | outcome [11] | outcome [19] | Potency [13] | outcome [14] | outcome [16]

CCCCCC(=O)OCCc1ccccc1
inactive: Potency [1] | Potency [2] | outcome [3] | outcome [4] | Potency [5] | Potency [6] | outcome [7] | Potency [8] | outcome [9] | outcome [10] | outcome [11] | outcome [19] | outcome [14] | Potency [15] | outcome [16] | Potency [17]

CN(C)[C@@H]1C(=O)C(C(=O)NCN2CCCC2)=C(O)[C@@]2(O)C(=O)C3=C(O)c4c(O)cccc4[C@@](C)(O)C3C[C@@H]12 (some centres not stated)
inactive: Potency [1] | Potency [2] | outcome [3] | outcome [4] | Potency [5] | Potency [6] | outcome [7] | Potency [8] | outcome [9] | outcome [10] | outcome [11] | outcome [12] | Potency [13] | outcome [14] | Potency [18] | Potency [15] | outcome [16] | Potency [17]

CCCCc1nc(Cl)c(CO)n1Cc1ccc(-c2ccccc2-c2nn[nH]n2)cc1
active: Potency [17] 596 nM
inactive: Potency [1] | Potency [2] | outcome [3] | outcome [4] | Potency [5] | Potency [6] | outcome [7] | Potency [8] | outcome [9] | outcome [10] | outcome [11] | outcome [12] | outcome [14] | Potency [18] | Potency [15] | outcome [16]

Nc1ccncc1N
inactive: Potency [1] | Potency [2] | outcome [3] | outcome [4] | Potency [5] | Potency [6] | outcome [7] | Potency [8] | outcome [9] | outcome [10] | outcome [11] | outcome [12] | Potency [13] | outcome [14] | Potency [18] | Potency [15] | outcome [16] | Potency [17]
